# Source: PubChem BioAssay AID488890 (Southern Research Specialized Biocontainment Screening …, 2010)
# The campaign covered roughly 320,000 compounds. About 1,300 (0.41%) were called active. About 3% were inconclusive and are not listed. The rule behind the calls is not given here. These entries were drawn from the full list. Potency and affinity values are given separately.
# Assay: growth inhibition of non-replicating M. tuberculosis (AID 488890);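 note: plate controls were DMSO cells for no effect and high antibiotic wells for full effect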
# Details: Mycobacterium tuberculosis non-replicating, at 25 µM, stronger effect = higher value
row,Compound,inhibition
1,Brc1ccccc1OCCNCc1ccccc1,32.1%
2,Cc1ccc(C)c(OCCCNCc2ccccc2)c1,32.5%
3,CCc1sc(C(=O)Nc2ccc3c(c2)OCO3)cc1C,61.2%
4,O=C(Nc1ccc2c(c1)OCO2)c1cccs1,21.2%
5,O=C(N/N=C/c1c(Nc2cccc(C(F)(F)F)c2)nc2ccccn2c1=O)c1ccccc1[N+](=O)[O-],-6.01%
6,CN(C)c1ccccc1C(=O)c1ccccc1N(C)C,9.64%
7,O=[N+]([O-])c1ccccc1Oc1cnc2ccccc2n1,46.2%
8,Oc1ccc(Cl)cc1C1=NNC(c2cc(Br)cc3c2OCOC3)C1 (stereo unspecified),61.3%
9,Oc1ccccc1C1CC(c2cccs2)=NC(c2ccc(Cl)cc2)N1 (stereo unspecified),73.4%
10,COC(=O)C1=C(C(=O)OC)[C@@H]2N(Cc3ccccc3)c3ccccc3[C@@]23C[C@@H](C(=O)OC)N(C(=O)c2cccs2)C3=N1,21.8%
11,CC1CCc2c(C(=O)NCCCN3CCOCC3)csc2C1 (stereo unspecified),-0.86%
12,COc1cc(NS(=O)(=O)c2csc(C(N)=O)c2)cc(OC)c1,2.46%
13,COc1ccc(C)c2sc(N(CCN(C)C)C(=O)c3ccc4ccccc4c3)nc12,28.4%
14,CCOc1ccc(NC(=O)COc2ccc3c(c2)CCC3)cc1OC,66.5%
15,CC(=O)Nc1ccc(NC(=O)COc2ccc3c(c2)CCC3)cc1,79.7%
16,Cc1cccnc1NC(=O)COc1ccc2c(c1)CCC2,70.6%
17,Cc1cc(NC(=O)COC(=O)COc2ccc3c(c2)CCC3)no1,10.3%
18,Cc1ccc(NC(=O)COc2ccc3oc4c(c3c2)CCCC4)nc1,57.5%
19,Cc1ccc(CNC(=O)COc2ccc3c(c2)CCC3)cc1,55.2%
20,CC(C)C[C@@H](CSc1ccccc1)N1CCN(CCc2ccccc2)CCC1=O,31%
21,Fc1cccc(Cl)c1/C=C/c1cnc2ccccc2n1,13.9%
22,COc1ccc(-c2noc(CN(C)CCC3CCCCO3)n2)cc1 (stereo unspecified),17.2%
23,COc1ccc(N2C(=O)CSC2c2cccc(F)c2)cc1 (stereo unspecified),1.65%
24,COC(=O)C1=CN(c2ccc(OC)cc2)C=C(C(=O)OC)C1c1cccc(F)c1,26.1%

row,Compound,inhibition
1,COc1ccccc1N(CC(=O)NCC1CCCO1)C(=O)CCC(=O)Nc1nccs1 (stereo unspecified),1.91%
2,Cc1nc2ccccc2c(=O)n1-c1cc(F)ccc1F,10.4%
3,Nc1ccccc1C(=O)c1ccccc1,-8.33%
4,Nc1ccccc1C#Cc1ccccc1,44.7%
5,COc1ccc(C(=O)Cn2c(NCCO)nc3ccccc32)cc1,-8.13%
6,CCCCNC(=O)CCn1nc(-c2ccc(C)cc2)c2ccccc2c1=O,1.93%
7,Cc1cc(C(=O)N/N=C/c2ccc3ccccc3c2)n[nH]1,-9.05%
8,CCOC(=O)Cn1ccc(NC(=O)c2ccc3c(c2)OCO3)n1,-2.16%
9,Cc1cccc(Cn2ccc(NC(=O)c3cccnc3)n2)c1,31.2%
10,CC1CCCC(C)N1C(=O)COC(=O)c1c[nH]c2ccccc12 (stereo unspecified),15.5%
11,O=C(NCCO)c1cc2cc(Cl)cc(Cl)c2oc1=O,18%
12,COCCNC(=O)c1cc2cc(Br)cc(OC)c2oc1=O,56%
13,COc1ccccc1/C=C/C(=O)OCCN1C(=O)c2ccccc2C1=O,2.64%
14,NC(=O)C1CCN(C(=O)NC2CC(=O)N(c3ccc4c(c3)OCCO4)C2)CC1 (stereo unspecified),-13.4%
15,CCC/C(=N/NC(=O)c1csc(C)c1C)c1ccc(Cl)s1,0.55%
16,C/C(=N\NC(=O)c1ccc(C(=O)N/N=C(\C)c2ccco2)o1)c1ccco1,19.3%
17,C/C(=N\NC(=O)c1ccco1)c1ccc(C(=O)O)s1,-5.86%
18,CC(NC(=O)c1ccco1)C(=O)OCC(=O)c1ccc(Cl)s1 (stereo unspecified),13.9%
19,O=C(COC(=O)c1ccc(Cl)nc1)NNC(=O)c1ccc(Br)cc1,6.9%
20,Cc1ccc(CS(=O)(=O)c2ccc(C(=O)N3CCN(c4ccccn4)CC3)cc2[N+](=O)[O-])cc1,-16.8%
21,CC(OC(=O)c1cccs1)C(=O)NC1CCCCC1C (stereo unspecified),-13.9%
22,Cc1ccc(C(=O)OC(C)C(=O)NC2CCCCC2C)s1 (stereo unspecified),-2.95%
23,COc1ccc(C(CNC(=O)C(Cc2ccccc2)NC(N)=O)N(C)C)cc1 (stereo unspecified),3.12%
24,CCNC(=S)NNC(=O)c1ccncc1,65.4%

row,Compound,inhibition
1,CC(C)(C)C(=O)NC(=S)NNC(=O)c1ccncc1,71.7%
2,N/C(Cn1cncn1)=N\NC(=O)C(=O)Nc1ccccc1,18%
3,Nc1ccc(Br)cc1Br,-19.9%
4,Nc1ccc(Oc2ccc(Br)cc2)cc1,60.5%
5,Cc1cc2ncn(/N=C/c3cccnc3)c2cc1C,55%
6,Cc1ccc(/C=N/n2c(C)nc3ccccc3c2=O)s1,18.6%
7,Nc1nc2ccccc2n1/N=C/c1ccc([N+](=O)[O-])s1,74.1%
8,Cc1cc2ncn(/N=C/c3ccc4c(c3)OCO4)c2cc1C,64.7%
9,OCc1nc2ccccc2n1/N=C/c1cccs1,-12%
10,O=[N+]([O-])c1ccc(O)c(/C=N/n2c(CO)nc3ccccc32)c1,-11.8%
11,COc1ccc(C(=O)Nc2ccccc2)cc1S(=O)(=O)NCc1ccco1,-9.46%
12,Cc1ccc(S(=O)(=O)N2CCCC(C(=O)NNCC(=O)Nc3cc(F)ccc3F)C2)cc1 (stereo unspecified),11.7%
13,O=C(Nc1nnc(SCc2ccccc2F)s1)C1=COCCO1,45.5%
14,CNC(=O)COC(=O)c1ccc([N+](=O)[O-])cc1Cl,11.7%
15,CCc1cc2ccc(C)cc2nc1SCC(=O)c1ccc(NC(C)=O)cc1,12%
16,CC(C)Oc1ccc(NC(=O)CCC(=O)O)cc1,-9.1%
17,CC(C)Oc1ccc(NC(N)=O)cc1,-4.08%
18,Cc1ccc(C(=O)CNc2ccc(Cl)cc2)cc1,74.1%
19,Cc1ccc(NCC(=O)c2ccc(C)cc2)cc1,72.5%
20,Cc1ccc(-c2nnn(CC(=O)N(c3ccccc3)C(C(=O)NCC3CCCO3)c3cccs3)n2)o1 (stereo unspecified),-3.42%
21,O=C(O)C1C2C=CC(C2)C1C(=O)Nc1nccs1 (stereo unspecified),-3.04%
22,COc1ccc2c(=O)c(-c3ccccc3C)c(C)oc2c1,50.8%
23,Cc1ccc(N2C(=O)C3C4C=CC(CNC(=S)Nc5ccc(F)cc5)(O4)C3C2=O)cc1 (stereo unspecified),54.3%
24,COc1ccc(Cl)cc1S(=O)(=O)n1c([N+](=O)[O-])cnc1C,-6.01%

row,Compound,inhibition
1,O=C(Cc1ccc([N+](=O)[O-])cc1)Nc1ccc(Br)cn1,-0.37%
2,COc1ccc(OCC(=O)Nc2cccc(NC(=O)COc3ccc(OC)cc3)n2)cc1,-11.7%
3,O=C(Cc1ccc(Cl)cc1)Nc1ccc(Cl)cn1,78.1%
4,O=C(COC(=O)CCOc1ccccc1)Nc1ccc(Cl)cn1,79.6%
5,Cc1ccc(NC(=O)Cc2ccc(Cl)cc2)nc1,27.8%
6,O=C(COC(=O)COc1ccccc1)Nc1ccc(Cl)cn1,22.1%
7,Cc1ccc(OCC(=O)NC(=S)Nc2cccc(C)n2)cc1,7.91%
8,Cc1ccc(OCC(=O)Nc2ccc([N+](=O)[O-])cn2)cc1C,-14.3%
9,COc1ccc(-c2nnc(NC(=O)c3cc(C)on3)s2)cc1,71.9%
10,O=C(OCc1cc(Cl)cc2c1OCOC2)c1cccnc1Cl,14.6%
11,CC(C)CCNc1nc(N)c([N+](=O)[O-])c(NCCO)n1,-5.48%
12,CCOc1cc(C2C(C(=O)c3ccco3)=C(O)C(=O)N2CCc2ccccc2)ccc1O (stereo unspecified),29.2%
13,COc1ccc(C2=NOC(Cn3nc(-c4ccccc4)cc3C(=O)NCc3cccc(Br)c3)C2)cc1 (stereo unspecified),-12.8%
14,Cn1c(N2CCCCC2)cc(=O)n(C)c1=O,-10.1%
15,CCOC(=O)C1CCCN(C2CC(=O)N(c3ccccc3)C2=O)C1 (stereo unspecified),30.8%
16,COC(=O)[C@@H]1C[C@@H]2CC[C@@H](O)C[C@@H]2N1Cc1ccccc1OS(=O)(=O)c1ccc(C)cc1,26.6%
17,Cc1cccc(-c2noc(CCCC(=O)NCC3CCCO3)n2)c1 (stereo unspecified),16.8%
18,O=C(c1cccc(S(=O)(=O)NCc2ccccc2)c1)N1CCN(c2ccccc2)CC1,17.1%
19,Cc1ccn2c(=O)nc(SCC(=O)Nc3ccc4c(c3)OCO4)nc2c1,25.1%
20,O=C(COc1ccccc1Cl)Nc1ccc(Cl)cn1,29.8%
21,O=C(COC(=O)c1ccc([N+](=O)[O-])cc1)Nc1ccc(Cl)cn1,34.3%
22,Cc1ccc(C(=O)OCC(=O)Nc2ccc(Cl)cn2)s1,35.7%
23,O=C(COc1ccc(Cl)cc1Cl)Nc1ccc(Cl)cn1,61%
24,c1ccc(-c2nnc(OCC3CCCO3)c3ccccc23)cc1 (stereo unspecified),4.74%

row,Compound,inhibition
1,CCOc1ccc(C(=O)N/N=C/c2ccc(SC)cc2)cc1,7.39%
2,COc1ccc(Br)cc1S(=O)(=O)N1CCN=C1c1ccccc1,9.49%
3,CCOC(=O)c1c[nH]c2c(C)ccc(Cl)c2c1=O,5.99%
4,O=C(/C(=C/O)N=Nc1ccccc1)c1cccs1,29.9%
5,Cc1cccc(N=N/C(=C\O)C(=O)c2cccs2)c1,23.2%
6,CC1CCN(C(=O)CCCNC(=O)Cn2cnc3sc4c(c3c2=O)CCCC4)CC1,-3.59%
7,Cc1onc(-c2c(F)cccc2Cl)c1C(=O)NCCc1ccncc1,-2.23%
8,O=C(NCc1cccc2[nH]ccc12)C1CCC(=O)N(CCc2ccc(Cl)cc2)C1 (stereo unspecified),14.7%
9,CN1C[C@@H]2C[C@@H](C3=Cc4cc(Cl)ccc4OC3)N3CCC[C@@]23C1=O,8.63%
10,CN(CC(=O)Nc1ccccc1N1CCOCC1)CC(=O)Nc1ccc(F)c(F)c1F,7.73%
11,CCCC(=O)NC(Nc1ccc(S(=O)(=O)Nc2cc(C)on2)cc1)(C(F)(F)F)C(F)(F)F,69.8%
12,C/C(=N/NC(=O)c1ccccc1)C(=O)O,21.7%
13,CC(/C=C/c1ccccc1F)=N\NC(=O)C(C)C,13.2%
14,CC(/C=C/c1ccccc1)=N/NC(=O)CNC(=O)c1ccc2c(c1)OCO2,-0.44%
15,O=C(N/N=C/c1ccc2c(c1)OCO2)C1COc2ccccc2O1 (stereo unspecified),69.6%
16,CC(/C=C/c1ccc2c(c1)OCO2)=N\NC(=O)C(O)c1ccccc1 (stereo unspecified),-1.85%
17,CC(/C=C/C=C/c1ccccc1)=N/NC(=O)c1ccc2c(c1)OCCO2,11.1%
18,O=C(COc1cc(F)ccc1[N+](=O)[O-])Nc1cccc(S(=O)(=O)NC2=NCCC2)c1,-15.8%
19,C=CCSc1nccc(=O)[nH]1,17.7%
20,COc1ccc(CCNC(=O)NC(C(F)(F)F)C(F)(F)F)cc1OC,-0.6%
